Bioassay records: PubChem, National Center for Advancing Translational Sciences (NCATS)
Sampled rows, rich in hits. Any-hit rate of the full collection: about 4.7%.
D1 ag: agonists of human D1 dopamine receptor; 360,000 tested, 1% active; P21728; AID 504660; HEK293 T-REx D1 cells, calcium flux, agonist mode; activation, % at 2 µM; also: 0% is about no effect
Target sequence (P21728 whole entry, looked up): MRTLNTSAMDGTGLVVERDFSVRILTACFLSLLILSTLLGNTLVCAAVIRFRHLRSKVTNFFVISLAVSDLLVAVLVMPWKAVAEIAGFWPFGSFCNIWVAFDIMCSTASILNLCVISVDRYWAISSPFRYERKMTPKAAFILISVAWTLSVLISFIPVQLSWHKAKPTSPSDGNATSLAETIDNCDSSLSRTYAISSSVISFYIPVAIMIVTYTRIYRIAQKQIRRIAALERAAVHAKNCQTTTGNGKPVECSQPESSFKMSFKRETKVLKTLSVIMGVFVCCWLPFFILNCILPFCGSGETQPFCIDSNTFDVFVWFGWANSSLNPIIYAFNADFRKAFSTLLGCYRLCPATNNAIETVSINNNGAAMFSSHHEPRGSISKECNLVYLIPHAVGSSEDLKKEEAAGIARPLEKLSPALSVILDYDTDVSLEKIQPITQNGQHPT
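Agonism was scored from calcium flux recorded over 180 s (1 read/s) after pintool compound addition, following a 10-cycle baseline. Cells were inducible force-coupled HEK293 TREx D1, plated overnight at 30 C and loaded with no-wash calcium dye.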
TRHR agonist: agonists of human TRH receptor | P34981 | TRHR cells, calcium flux fluo-8, FDSS agonist mode | 360,000 tested, 0.18% active | AID 493084 | activation, % at 2 µM; also: 0% is about no effect
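TRHR-expressing cells, plated overnight in medium with 10% serum, were loaded with fluo-8 calcium dye at room temperature. After a 10 s baseline, library compound was pin-added and calcium release was recorded kinetically (ex 480/em 530) as agonist response.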
TRHR enhancer: allosteric enhancers of human TRH receptor. TRHR cells, fluo-8 calcium fluorescence, EC20 TRH enhancement. enhancement, % at 2 µM. 360,000 tested, 0.66% active; in the data active = enhancement above about 30%; also: 0% is about no effect
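TRHR-expressing cells loaded with fluo-8 calcium dye were read kinetically (ex 480/em 530) during compound addition, then stimulated with an EC20 of TRH (10 nM final). Enhancement of the Gq-mediated intracellular calcium response was scored.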
D1 antag: antagonists of human D1 dopamine receptor; P21728; HEK293 TREx D1 cells, calcium flux, dopamine EC80; stronger effect = lower value; activity change, negative = inhibition, % at 10 µM; 360,000 tested, 3.2% active; AID 504652; in the data active = activity change below about -30%; also: % is scaled to controls: 0 for no effect and ±100 for the full control effect
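Inducible Hek293 Trex D1 cells (tetracycline, overnight, 30 C). Calcium dye 30–90 min RT. Antagonist mode: EC80 dopamine added after 180 s compound read.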
D1 PAM: enhances dopamine response at the human D1 receptor; P21728; HEK293 TREx D1 cells, calcium flux, dopamine EC20 potentiation; potentiation, % at 10 µM; 360,000 tested, 0.036% active; in the data active = potentiation above about 30%; also: 0% is about no effect
* = called active by the depositor; ! = repeats disagree. Rule as the data show it, unless noted: active = activation above about 30%; inactive = the rest.

For COC(=O)c1ccc(OC(=O)CS(=O)c2ccccc2[N+](=O)[O-])cc1 (stereo not drawn) the results were D1 ag 1, TRHR agonist 0, TRHR enhancer 4, D1 antag -1 and D1 PAM 0.
For CCn1ncc(C2=NOC(C(=O)Nc3cnn(C45CC6CC(CC(C6)C4)C5)c3)C2)c1C (stereo not drawn) the results were D1 ag 34*, TRHR agonist 2, TRHR enhancer 4, D1 antag -25 and D1 PAM -4.
Cc1ccc(Cn2c(=O)n(CCc3ccccc3)c(=O)c3sc4ccccc4c32)cc1 was read as D1 ag 2, TRHR agonist 2, TRHR enhancer -7, D1 antag -5 and D1 PAM -2.
For CCOC(=O)c1ccc(NC(=O)Cn2nnc(-c3ccc(C(F)(F)F)cc3)n2)cc1 the results were D1 ag 1, TRHR agonist 0, TRHR enhancer 44*, D1 antag 18 and D1 PAM -2.
`COc1cc(Cl)c(NC(=O)CN2C(=O)c3cccnc3Sc3ccccc32)c(OC)c1` gave D1 ag 0, TRHR agonist 0, TRHR enhancer -7, D1 antag 11 and D1 PAM -2.
Screening COc1cccc(CNC(=O)c2ccc(CS(=O)(=O)Cc3ccccc3C)o2)c1 returned D1 ag 9, TRHR agonist 0, TRHR enhancer -3, D1 antag 15 and D1 PAM -3.
For COc1ccc(C(=O)N2CCN(c3nc4c(C)c(Cl)ccc4s3)CC2)c(OC)c1 the results were D1 ag 6, TRHR agonist 0, TRHR enhancer -1 and D1 PAM 0.
COc1ccc(Cn2c(=O)c3cccnc3n(CC(=O)Nc3c(C)cc(C)cc3C)c2=O)cc1 was read as D1 ag 0, TRHR agonist 0, TRHR enhancer -2, D1 antag -11 and D1 PAM -7.
Screening CC1=C(C(=O)OCC(Cl)(Cl)Cl)N2C(=O)C(NC(=O)Cc3ccccc3)C2SC1 (stereo not drawn) returned D1 ag 26, TRHR agonist -1, TRHR enhancer 4, D1 antag -34* and D1 PAM -10.
`CN1CCN(/N=C/c2ccc(Br)cc2)CC1` gave D1 ag 13, TRHR agonist 0, TRHR enhancer -5, D1 antag -33* and D1 PAM -8.
`Cc1ccccc1C(=O)N1c2ncnn2C2(CCCCC2)[C@@H]2CCCC[C@@H]21` gave D1 ag 2, TRHR agonist 0, TRHR enhancer -3, D1 antag 3 and D1 PAM 1.
Screening Cc1cc(-c2nnc(SCC(=O)Nc3ccccc3C(F)(F)F)o2)c(C)n1-c1ccccc1 returned D1 ag 52*, TRHR agonist 8, TRHR enhancer 6, D1 antag -1 and D1 PAM -4.
For COc1ccc(NC(=O)c2c(NCc3ccc(OC)c(OC)c3OC)sc3c2CCC3)c(OC)c1 the results were D1 ag 0, TRHR agonist 0, TRHR enhancer -4, D1 antag -8 and D1 PAM -1.
Screening C=CCN(C)CC/C=C1\c2ccccc2CSc2ccccc21 returned D1 ag 0, TRHR agonist 2, TRHR enhancer -7, D1 antag -7 and D1 PAM -9.
Screening COc1ccc(C(=O)/C(C#N)=N/Nc2ccc([N+](=O)[O-])cc2)cc1 returned D1 ag 26, TRHR agonist 5, TRHR enhancer -6, D1 antag -39* and D1 PAM -4.
Screening CC(C)c1ccc(OC(=O)c2cccc(S(=O)(=O)N3CCN(C)CC3)c2)cc1 returned D1 ag 9, TRHR agonist -1, TRHR enhancer 15, D1 antag -28 and D1 PAM -12.
Screening COC(=O)c1ccc(OCCOc2ccccc2)cc1 returned D1 ag 3, TRHR agonist 0, TRHR enhancer -3, D1 antag -13 and D1 PAM -2.
O=C(Nc1c2c(nn1-c1cccc(Cl)c1)CS(=O)C2)c1ccc2c(c1)OCO2 (stereo not drawn) was read as D1 ag 3, TRHR agonist 1, TRHR enhancer -12, D1 antag -36* and D1 PAM -3.
CN(C)c1ccc(-c2nc(-c3ccccn3)no2)cc1[N+](=O)[O-] was read as D1 ag 10, TRHR agonist 0, TRHR enhancer -7, D1 antag -39* and D1 PAM -2.
CN(C)C(CNC(=O)c1cccc(C(F)(F)F)c1)c1ccco1 (stereo not drawn) was read as D1 ag 2, TRHR agonist 0, TRHR enhancer 2, D1 antag 4 and D1 PAM -2.
Screening OCCOc1ccc(CN2CCCC(N3CCN(c4ccc(F)cc4)CC3)C2)cc1 (stereo not drawn) returned D1 ag 0, TRHR agonist 0, TRHR enhancer -2, D1 antag -43* and D1 PAM -5.
`COc1ccc(-c2nc(NC(=O)Cn3cnnn3)sc2C)cc1` gave D1 ag 1, TRHR agonist 1, TRHR enhancer -9, D1 antag -9 and D1 PAM -7.
CC(C(=O)Oc1ccc2c(c1)OCO2)N1C(=O)c2ccccc2C1=O (stereo not drawn) was read as D1 ag 9, TRHR agonist 1, TRHR enhancer -7, D1 antag -40* and D1 PAM -8.
For CC(C)NC(=O)c1ccccc1NS(=O)(=O)c1ccc(Br)s1 the results were D1 ag 5, TRHR agonist 0, TRHR enhancer -4, D1 antag -16 and D1 PAM -5.
`COc1cccc(CNC(=O)c2cc3c(s2)-c2c(C)cccc2OC3)c1` gave D1 ag 2, TRHR agonist 0, TRHR enhancer 14, D1 antag -36* and D1 PAM -8.
For CNS(=O)(=O)c1cn(CC(=O)Nc2ccc(OC)c(Cl)c2)cc1S(=O)(=O)NC the results were D1 ag 1, TRHR agonist -1, TRHR enhancer 7, D1 antag -4 and D1 PAM -1.
`Cc1ccc(NC(=O)Cn2cnc3cc([N+](=O)[O-])ccc3c2=O)c(Cl)c1` gave D1 ag 38*, TRHR agonist -1, TRHR enhancer 10, D1 antag -20 and D1 PAM -10.
Screening O=C(NCc1ccccc1Cl)c1ccc2c(c1)N(Cc1ccccc1)C(=O)c1ccccc1S2 returned D1 ag 1, TRHR agonist 0, TRHR enhancer 1, D1 antag -8 and D1 PAM 2.
For COc1cccc(CNC(=O)c2ccncc2)c1 the results were D1 ag 1, TRHR agonist 0, TRHR enhancer 32*, D1 antag 13 and D1 PAM -3.
For CCCOc1ccccc1C(=O)Nc1ccc(-c2nc3ccc(C)cc3s2)cc1 the results were D1 ag 0, TRHR agonist 1, TRHR enhancer 8, D1 antag 12 and D1 PAM -3.
For O=C(C[n+]1cc(-c2ccc(Cl)cc2)n2c1CCC2)N1c2ccccc2Sc2ccccc21 the results were D1 ag 9, TRHR agonist 0, TRHR enhancer -6, D1 antag -3 and D1 PAM -2.
